PubChem BioAssay AID651595 (National Center for Advancing Translational Sciences (NCATS), 2012)
In all, about 1,100 compounds went through this assay and fewer than 10 were called active. Roughly 6% stayed inconclusive and do not appear here. These entries were drawn from the full list. Values without a mark were called inactive. Calls come from the whole dose curve; as a rule, active = well fitted cell-killing curve with a large enough effect; inconclusive = small, poorly fitted or top-dose-only effect; inactive = flat fitted curve, though single readings scatter.

Test: qHTS of Nrf2 Activators: Hit Validation in Cytotox Assay;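 note: compound exposure lasted 24 hours before the ATP readout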; for activity change, negative = cytotoxicity: 0% is about no effect
Details: Cell viability counter-screen for Nrf2 activator hits; series mostly up to 46.1 µM; activity change, negative = cytotoxicity: at the top concentration
From the text: Many diseases have some form of oxidative stress injury and ties to inflammation, causing a host of problems for the patient. The antioxidant response element (ARE) plays an important role in alleviating the harmful effects of oxidative stress. The antioxidant response element (ARE) is a transcriptional regulatory element involved in the activation of genes coding for a number of antioxidant proteins and detoxifying enzymes. These enzymes work in concert to protect tissues from oxidative insults and chemical toxicities in human hepatocytes and immune cells. The protective effects of ARE activation are primarily triggered through Nrf2 (NF-E2-related factor) binding to and activating AREs. It is known that Nrf2 controls the production of over 250 antioxidant and detoxification proteins (Hu et al., 2006), thereby protecting tissues by increasing cellular antioxidant content and suppressing inflammatory signaling pathways. The transcription factor Nrf2 is a central link between oxidative chemicals, such as phenolic antioxidants and electrophilic compounds, and the activation of ARE. Nrf2 levels are constitutively low as a consequence of its interaction with Keap1, which targets its degradation (Zipper and Mulcahy, 2002). Electrophiles react with key cysteine residues in Keap1, releasing Nrf2 and allowing its translocation to the nucleus. Once within the nucleus, Nrf2 complexes with coactivators such as p300, and binds to the AREs to induce gene transcription of cytoprotective enzymes, resulting in the prevention of toxicity. Activation of Nrf2 protects tissues by increasing cellular antioxidant content and suppressing inflammatory signaling pathways. Identifying novel and potent Nrf2 activators by using the AREc32 cell line to detect ARE activation by small molecules will lead to the identification and development of probes to study protective pathways in multiple tissues. These specific probes are essential to study the ARE pathway, and eventually to determine whether this pathway does activate genes that could protect against a host of diseases, including cardiovascular diseases, obesity, diabetes, Alzheimer's, and Parkinson's disease.
This project's aim is to identify novel and potent Nrf2 activators by using the AREc32 cell line to detect ARE activation by small molecules, which will lead to the identification and development of probes to study the ARE pathway. Cytotoxic compounds are flagged as active, and inactivity is desired in this assay.
NIH Chemical Genomics Center [NCGC]
NIH Molecular Libraries Probe Centers Network [MLPCN]
Assay Submitter (PI): Curtis Klaassen, University of Kansas Medical Center
Cell viability after compound treatment was measured using a luciferase-coupled ATP quantitation assay (CellTiter-Glo, Promega) in AREc32_fluc cells. The change of intracellular ATP content indicates the number of metabolically competent cells after compound treatment. AREc32_fluc cells were harvested from T225 flask and resuspended in phenol red free OPTI-MEM medium with 5% FBS. Then 5 microL of 200,000 cells/ml resuspended cells was dispensed into each well of white, solid bottom, 1536-well tissue culture-treated plates using a Multidrop Combi dispenser. After overnight culture at 37 degrees C with 5% CO2, a total of 23 nL of compounds at 7 selected concentrations from the cherry pick or positive control (40 uM stock of CDDO-IM and 2 mM of tBHQ) in DMSO was transferred to each well of the assay plate using a pintool (Kalypsys, San Diego, CA), and the plates were further incubated at 37 degrees C with 5% CO2 for 24 hours. After that, 4 microL of CellTilter-GloTM luminescent substrate mix (Promega) was added to each well. The plate was incubated at room temperature for 30 minutes. The plates were measured on a ViewLux plate reader (PerkinElmer) with clear filter.
Potency is the fitted concentration of half-maximal effect.

SMILES	activity change, negative = cytotoxicity	Potency
Cc1cc(=O)oc2c(C(=O)/C=C\c3cccs3)c(O)ccc12	-9.76%	–
CS(=O)(=O)Nc1ccc(C(=O)Nc2cccc([N+](=O)[O-])c2)cc1	-7.34%	–
C/C(=N\NC(=O)COc1ccccc1[N+](=O)[O-])c1cccs1	3.87%	–
Cc1cc(SCC(=O)c2cccs2)nc2ccccc12	-9.71%	–
O=C(NCc1ccco1)c1ccccc1-c1nc(-c2ccc(F)cc2)no1	2.78%	–
Cc1csc(NC(=O)/C=C/c2ccco2)n1	6.19%	–
CC(C)C(=O)Nc1nnc(-c2ccco2)s1	6.12%	–
O=C(Cn1ncc(Cl)c(Cl)c1=O)NC1CCS(=O)(=O)C1 (centres undefined)	8.46%	–
Nc1ccc2c(c1)Cc1c(F)cccc1-2	6.2%	–
N#Cc1cnc2cc(-c3ccccc3)nn2c1N	9.63%	–
Cn1c(SCC(=O)N/N=C/C=C\c2ccco2)nc2ccccc21	2.39%	–
Clc1nc(-c2ccccc2)cc(-c2ccccc2)n1	2.29%	–
c1ccc2c(c1)nnn2-c1ncnc2sccc12	3.73%	–
COc1c(C(=O)Nc2nnc(C3CC3)s2)csc1Cl	6.48%	–
O=C(Nc1nnc(-c2cccs2)s1)c1cccc(F)c1	7.96%	–
COc1ccc([N+](=O)[O-])cc1C1NN=C(c2ccccc2O)S1 (centres undefined)	-3.67%	–
Clc1cccc(Cc2c(-c3ccco3)nc3c4ccccc4ccn23)c1	-6.06%	–
COC(=O)c1c(NC(=O)c2ccco2)sc(C)c1C	8.04%	–
O=C(Nc1cc(-c2nc3cc(Cl)ccc3o2)ccc1Cl)c1ccco1	2.73%	–
COc1cc(/C=N/Nc2nc3ccccc3s2)ccc1OC(=O)c1ccccc1F	2.19%	–

SMILES	activity change, negative = cytotoxicity	Potency
O=c1[nH]c(/C(Cl)=C/c2cc(Cl)ccc2O)nc2cc(Cl)ccc12	-1.06%	–
Cc1[nH]c2ccccc2c1N=Nc1ccccc1F	-1.48%	–
O=C(CSc1ccc(-c2ccco2)nn1)N1CCCCCC1	0.45%	–
N#C/C(=C\c1ccc([N+](=O)[O-])o1)c1nc2ccccc2[nH]1	–	20.6 µM (active)
Cc1cc(C)c(C#N)c(SCC(=O)c2cccs2)n1	3.09%	–
Cc1nn2c(-c3ccccc3)nnc2c2ccccc12	2.1%	–
O=[N+]([O-])c1ccc(SCc2ccco2)cc1N1CCOCC1	-8.19%	–
CC(=O)Nc1ccc(N=Nc2ccccc2)cc1[N+](=O)[O-]	-3.62%	–
COC(=O)c1ccc2nc(-c3ccc(F)cc3)c(CC3CCCCC3)n2c1	-1.86%	–
Cc1c(Cl)cccc1NC(=S)NC(=O)c1ccccc1	-23.4%	–
N#Cc1c(-c2ccco2)cc(-c2ccc(F)cc2)nc1N	8.67%	–
N#CC1CC(c2ccccc2)=NN1c1ccccc1[N+](=O)[O-] (centres undefined)	-5.07%	–
C(=Cc1cnnc2ccccc12)c1ccccc1	-3.58%	–
CCOc1ccccc1NC(=S)NC(=O)c1ccco1	-1.64%	–
N#C/C(=C\c1ccccc1)c1ccccn1	-2.49%	–
CC(C)c1ccc(NC(=O)c2sccc2-n2cccc2)cc1	-13.6%	–
CCOC(=O)c1c(-c2ccco2)csc1NC(=O)CSc1nnc(N)s1	-11.5%	–
O=C(NC(=S)Nc1ccccc1O)c1ccccc1Cl	8.07%	–
Brc1cc(Br)c2nc(-c3cccs3)ccc2c1	5.71%	–
COC(=O)c1c(NC(=O)/C=C/C(=O)O)sc(C)c1-c1ccc(C(C)C)cc1	-2.1%	–

SMILES	activity change, negative = cytotoxicity	Potency
O=C(/C=C/c1ccc2c(c1)OCO2)c1ccc(O)cc1O	-2.12%	–
NC(=O)c1oc2ccccc2c1NC(=O)c1ccccc1	1.78%	–
COc1ccccc1C=Cc1ccnc2ccccc12	1.67%	–
OCC1OC(n2cnc3c(NCc4ccccc4O)ncnc32)C(O)C1O (centres undefined)	–	5.17 µM (active)
N#C/C(=C(/O)c1ccco1)c1nc2ccccc2[nH]1	-1.76%	–
Cc1sc2c(c1C)C(=O)NC(c1ccccc1F)N2 (centres undefined)	5.03%	–
Cn1cnnc1Sc1ccc(/C=C/C(=O)c2ccc(O)cc2)cc1[N+](=O)[O-]	-12.4%	–
O=C(/C=C/c1ccco1)Nc1cccc(S(=O)(=O)N2CCOCC2)c1	6.93%	–
O=C(Nc1ccccc1C(=O)NCCc1ccccc1)c1ccco1	5.2%	–
COc1ccc(C(C#N)=C2C=CC(=NO)C=C2)cc1	-1.04%	–
O=C1Nc2ccccc2SC1=Cc1ccccc1	1.37%	–
O=C(Nc1cccc([N+](=O)[O-])c1)c1[nH]ncc1Cl	-11.2%	–
CCn1c(SCC(=O)N/N=C/C=C/c2ccco2)nc2ccccc21	-2.98%	–
CCNc1ccc(-c2nc(-c3ccco3)no2)cc1[N+](=O)[O-]	4.03%	–
O=C(c1nn2c(C(F)(F)F)cc(-c3ccco3)nc2c1Br)N1CCCc2ccccc21	-15%	–
O=C(CSc1ccc(-c2ccco2)nn1)N1CCCC1	3.86%	–
Cn1c(/N=C(\N)c2ccccc2)nc2ccccc21	-3.63%	–
Cc1cc(C)c2c(N)c(C(=O)c3ccc(Br)cc3)oc2n1	-19.8%	–
COc1ccc(Cl)cc1-c1nc(-c2ccncc2)no1	0.603%	–
